Screens as filed in PubChem BioAssay.
Compounds with a hit are over-represented: about 8.9% of the library has one in this group of screens.
KB-V1 cytotox = KB-V1 MDR subline cytotoxicity; KB-V1 MDR cells viability, CellTiter-Glo, 72 h; Potency, µM (doses to about 46.1 µM), hits mostly cytotoxic; hit rate 3.4% among 400,000; note: potency is the fitted concentration of half-maximal effect; % is set by controls: 0 for no effect and ±100 for the full control effect; nearly all actives have a fitted effect of over 60% in size
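KB-V1 MDR subline cells in DMEM (phenol-red free, 10% FBS) exposed to compounds in qHTS concentration series for 72 h at 37 degrees C. Viability read by CellTiter-Glo luminescence; concentration-effect curves fitted after normalization and correction.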
MCF10A rereplic = DNA re-replication induction in MCF 10a cells; MCF 10A DNA re-replication, Hoechst nuclear intensity, 48 h; Potency, µM (doses to about 46.1 µM), for the others: at the highest dose activity, positive = re-replication, actives largely listed as activators; hit rate 2.9% among 350,000; AID 624296; note: potency is the fitted concentration of half-maximal effect; % of control where 0% means no effect; nearly all actives have a fitted effect of over 50% in size
KB-3-1 cytotox = KB-3-1 parental cell cytotoxicity. KB-3-1 viability, CellTiter-Glo ATP luminescence, 72 h. Potency, µM (doses to about 46.1 µM), hits mostly cytotoxic. hit rate 1.4% among 400,000; note: potency is the fitted concentration of half-maximal effect; % is set by controls: 0 for no effect and ±100 for the full control effect; nearly all actives have a fitted effect of over 60% in size
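Here the drug-naive KB-3-1 line serves as comparator for MDR sub-line selectivity; cells received compound titrations, 72 h at 37 °C, then CellTiter-Glo readout.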
D3 antag = antagonists of human D3 dopamine receptor | P35462 | D3R cells, DiscoveRx beta-arrestin luminescence, antagonist mode; stronger effect = lower value | max response, negative = inhibition, % | hit rate 2.5% among 360,000 | AID 652054; in the data active = max response below about -50%; inconclusive = no clear call, values can overlap the other calls; note: % is set by controls: 0 for no effect and ±100 for the full control effect
Target sequence (P35462 whole entry, looked up): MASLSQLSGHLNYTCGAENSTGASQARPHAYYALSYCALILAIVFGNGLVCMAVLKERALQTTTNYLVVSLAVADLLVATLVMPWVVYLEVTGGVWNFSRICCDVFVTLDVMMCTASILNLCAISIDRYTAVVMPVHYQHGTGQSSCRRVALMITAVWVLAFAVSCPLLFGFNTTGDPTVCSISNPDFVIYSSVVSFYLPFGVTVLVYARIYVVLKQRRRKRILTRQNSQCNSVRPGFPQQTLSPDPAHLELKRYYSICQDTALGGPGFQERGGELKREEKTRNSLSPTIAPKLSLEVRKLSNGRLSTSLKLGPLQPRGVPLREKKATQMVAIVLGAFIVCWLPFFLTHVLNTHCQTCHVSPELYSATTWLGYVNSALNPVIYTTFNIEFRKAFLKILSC
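Cells plated overnight at 1500 cells/well, then exposed to library compounds with dopamine controls for 90 minutes at 37 degrees C. DiscoveRx reagent added for 30–60 minutes at room temperature; luminescence read, quantitative HTS format.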
SW480 rerep = induces DNA re-replication in SW480 colon adenocarcinoma cells; AID 624297; Potency, µM (titrated, usually from 46.1 µM), for inactives: at the highest dose re-replication activation, usual class: activators; SW480 DNA re-replication, Hoechst DNA content imaging, 48 h; hit rate 1.8% among 340,000; note: potency is the fitted concentration of half-maximal effect; % of control where 0% means no effect; nearly all actives have a fitted effect of over 55% in size
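First, 250 cells per well were seeded. Next, compound or vehicle (23 nL) was pinned in, plates sat 48 hr at 37 C. Finally Hoechst was added for 40 min before fluorescence scanning.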
D3 ag = activates the human D3 dopamine receptor; P35462; D3R DiscoveRx beta-arrestin cells, luminescence, 90 min; max activation, %; hit rate 0.58% among 410,000; in the data active = max activation above about 30%; note: 0% is about no effect
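Cells at 1500/well, incubated overnight, then treated with pinned compounds (dopamine as control) for 90 min at 37 degrees C. DiscoveRx reagent added for 30 - 60 minutes at room temperature; luminescence read.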
Active calls of the source: *; [ ] = dose if it differs, or a comment. Unless noted, calls come from the whole dose curve; as a rule, active = well fitted curve in the direction sought with a large enough effect; inconclusive = small, poorly fitted or top-dose-only effect, or another doubt; inactive = no such curve, though single readings can be large; an effect the other way counts as inactive or inconclusive.

`CCN(CC)C(=O)Oc1ccc2c(=O)c(-c3ccccc3)coc2c1` gave KB-V1 cytotox 21µM*, MCF10A rereplic -15%, KB-3-1 cytotox inactive, D3 antag -11, SW480 rerep 6% and D3 ag -8.
COc1ccc(OC)c(C2CC(c3c(-c4ccccc4)c4cc(Cl)ccc4[nH]c3=O)=NN2S(C)(=O)=O)c1 (configuration not stated) was read as KB-V1 cytotox inactive, MCF10A rereplic 7.3µM*, KB-3-1 cytotox inactive, D3 antag -23, SW480 rerep inconclusive and D3 ag 5.
For Oc1cccc(/C=N/N=C/c2cccc(O)c2O)c1O the results were KB-V1 cytotox inconclusive, MCF10A rereplic 13%, KB-3-1 cytotox inconclusive, D3 antag -11, SW480 rerep 12% and D3 ag 2.
CCOc1ccc(/C=C/c2nc(C#N)c(N3CCN(c4ccc(OC)cc4)CC3)o2)cc1 was read as D3 ag -2.
Screening O=C(Nc1nc2nc(-c3ccccc3)cc(-c3ccccc3)n2n1)c1ccco1 returned KB-V1 cytotox inactive, MCF10A rereplic -2%, KB-3-1 cytotox inconclusive, D3 antag -30, SW480 rerep 0% and D3 ag -4.
For CCCCC(NC(C)=O)c1nc2ccccc2n1CCC (configuration not stated) the results were KB-V1 cytotox 21µM*, MCF10A rereplic 1%, KB-3-1 cytotox inactive, D3 antag 8, SW480 rerep -1% and D3 ag -5.
Screening O=C1CN(C(=O)c2ccccc2C(F)(F)F)C(c2ccccc2)c2cc(F)ccc2N1 (configuration not stated) returned KB-V1 cytotox inactive, KB-3-1 cytotox inactive and D3 ag 6.
Screening CCn1c(=NC(=O)C2COc3ccccc3O2)sc2c(OC)ccc(OC)c21 (configuration not stated) returned KB-V1 cytotox 9.2µM*, MCF10A rereplic 16%, KB-3-1 cytotox inactive, D3 antag 37, SW480 rerep -24% and D3 ag 3.
`C(=C\c1ccccc1)/CN1CCN(C(c2ccccc2)c2nnnn2Cc2ccccc2)CC1` (configuration not stated) gave KB-V1 cytotox inactive, KB-3-1 cytotox inconclusive, D3 antag -71* and D3 ag -18.
Screening Cc1ccccc1CSCC(=O)Nc1c(C)n(C)n(-c2ccccc2)c1=O returned KB-V1 cytotox 18µM*, MCF10A rereplic 2%, KB-3-1 cytotox inactive, D3 antag 8, SW480 rerep -9% and D3 ag 5.
`C=C1C=C(C(F)F)n2ncc(C(=O)NCc3ccc(OC)c(OC)c3)c2N1` gave KB-V1 cytotox inactive and KB-3-1 cytotox inactive.
COc1ccc(S(=O)(=O)N(CCN2CCOCC2)Cc2cc(OC)ccc2OC)cc1 was read as KB-V1 cytotox inactive, MCF10A rereplic -3%, KB-3-1 cytotox inactive, D3 antag -27, SW480 rerep -1%[9.22 µM] and D3 ag 0.
For COc1ccc(N2CCN(C(=O)c3[nH]c(C(F)(F)F)nc3-c3ccccc3)CC2)cc1 the results were KB-V1 cytotox inactive, KB-3-1 cytotox inactive, D3 antag 0 and D3 ag 3.
COc1ccc2cc3c(N)nn(C(=O)c4ccc(F)cc4)c3nc2c1 was read as KB-V1 cytotox inconclusive, MCF10A rereplic inconclusive, KB-3-1 cytotox inactive, D3 antag -17, SW480 rerep inconclusive and D3 ag -5.
Screening COc1ccc2nc(N/C(N)=N/S(C)(=O)=O)nc(C)c2c1 returned KB-V1 cytotox 2.1µM*, MCF10A rereplic inconclusive, KB-3-1 cytotox 8.2µM*, D3 antag 1, SW480 rerep -2% and D3 ag -13.
Screening Cc1cc(C)c2nc(-c3ccncc3)cc(C(=O)N3CCN(Cc4ccccc4Cl)CC3)c2c1 returned KB-V1 cytotox inconclusive, MCF10A rereplic inconclusive, KB-3-1 cytotox inconclusive, D3 antag 54, SW480 rerep 26% and D3 ag 43*.
For O=C1NC(c2cccc3ccccc23)Nc2ccc(Cl)cc21 (configuration not stated) the results were KB-V1 cytotox 0.23µM*, MCF10A rereplic inconclusive, KB-3-1 cytotox 0.18µM*, D3 antag 0, SW480 rerep 0.73µM* and D3 ag -1.
Cc1c(Cl)cccc1NS(=O)(=O)c1cc2c(cc1F)NC(=O)CC2 was read as KB-V1 cytotox inactive and KB-3-1 cytotox inactive.
Screening Cc1cc(O)c(C(C)C)cc1N=Cc1ccc([N+](=O)[O-])cc1 returned MCF10A rereplic 18µM*, D3 antag -20, SW480 rerep 18µM* and D3 ag -24.
For COc1ccccc1NC(=O)/C(C#N)=C/C=C/c1ccco1 the results were KB-V1 cytotox inconclusive, MCF10A rereplic 8.2µM*, KB-3-1 cytotox 1.5µM*, D3 antag -11, SW480 rerep 0.92µM* and D3 ag -15.
Screening O=C(/C=C/c1ccc2c(c1)OCCO2)N1CCN(c2ccc(F)cc2)CC1 returned KB-V1 cytotox inactive, MCF10A rereplic -2%, KB-3-1 cytotox inactive, D3 antag -6, SW480 rerep -17% and D3 ag 2.
For CCCCOCCCNC(=O)C[C@@H]1C[C@@]2(C(=O)OC)CC(C)(C)CC=C2N(Cc2cccc3ccccc23)C1=O the results were KB-V1 cytotox 21µM*, KB-3-1 cytotox inconclusive, D3 antag -6 and D3 ag 2.
S=C(NCCc1ccccc1)NC1CC1 was read as KB-V1 cytotox inactive, MCF10A rereplic -5%, KB-3-1 cytotox inactive, D3 antag -8, SW480 rerep -2% and D3 ag -2.
Screening COc1cc(C2CC(=O)N(Cc3ccc(F)cc3)c3ccccc3S2)cc(OC)c1OC (configuration not stated) returned KB-V1 cytotox 12µM*, KB-3-1 cytotox inconclusive and D3 ag 6.
Screening CS(=O)(=O)c1nc(-c2ccccc2)c(-c2ccccc2)[nH]1 returned KB-V1 cytotox inactive, MCF10A rereplic 5%, KB-3-1 cytotox inactive, D3 antag -4, SW480 rerep 0% and D3 ag 1.
COc1ccc(S(=O)(=O)N2CCOCC2)cc1NC(=O)Cc1ccc2c(c1)OCCO2 was read as KB-V1 cytotox 18µM*, MCF10A rereplic -6%, KB-3-1 cytotox inactive, D3 antag -6, SW480 rerep -2% and D3 ag -7.
